# Data: PubChem BioAssay AID651 (University of Pittsburgh Molecular Library Screening Center, 2007)
# Hit rate of the full screen: of about 1,000 compounds, about 390 (39%) were called active. About 8% were inconclusive and are not listed. A selection follows. Values without a mark were called inactive. Rule as the data show it: active = inhibition above about 48%; inconclusive = no clear call, values can overlap the other calls; inactive = below that.
# Target: Gag-Pol polyprotein (Human immunodeficiency virus type 1 group M subtype B (isolate HXB2)) (UniProt P04585)
# Experiment: HIV-1 RT RNase H inhibitors, retest, confirmation, biochemical (AID 651)
# Details: Recombinant RT RNase H, fluorescent RNA/DNA duplex cleavage; at 10 µM; hits give high values
row,Structure (SMILES),inhibition
1,CCN(CC)c1ccc2oc(=O)c(C)nc2c1,0.308%
2,COc1ccc(Nc2oc(-c3ccccc3Cl)nc2C#N)cc1,3.03%
3,COc1ccc(Cc2nnc(NC(=O)Cc3cccs3)s2)cc1,22.2%
4,CCCc1nnc(NC(=O)CN2C(=O)c3ccccc3S2(=O)=O)s1,60.4% (active)
5,Nc1ccc(-c2nnc(-c3ccc(-c4ccccc4)cc3)o2)cc1,63.3% (active)
6,CCCC(=O)N1CCc2[nH]c3ccccc3c2C1,-2.83%
7,COc1ccc(OC)c(Nc2nc(-c3ccc(O)c(O)c3)cs2)c1,77.2% (active)
8,O=C(Nc1cc(N2CCOCC2)ncn1)NC1(C(F)(F)F)Oc2ccc(Cl)cc2O1 (stereo not given),-8.24%
9,CC1CCc2c(sc(NC(=O)c3ccc(Cn4cc(Br)cn4)o3)c2C(N)=O)C1 (stereo not given),59.9% (active)
10,CCCCOC(=O)CNc1nnc(SCC(=O)OCC)[nH]c1=O,43.7%
11,Cc1cc(C(F)(F)F)nn1-c1nc(-c2ccco2)cc(C(F)(F)F)n1,38%
12,CCC1=[N+]([O-])C(C)(/C(C)=N\O)N(O)C1(C)C (stereo not given),32%
13,COc1ccc(N2C(=O)CN=C2Nc2cccc(C)c2C)cc1OC,42.9%
14,Fc1ccc(-c2nnc3sc(-c4ccc5c(c4)OCO5)nn23)cc1,94.9% (active)
15,CCOC(=O)c1sc(=S)n2c1[nH]c(=O)c1ccc(C(=O)OC)cc12,73.8% (active)
16,Cc1ccc2c(c1)sc1ncc(NC(=O)c3ccccc3)c(=O)n12,46.4%
17,Cc1nc(C)c(C(=O)Nc2cccc(C)c2C)o1,14.1%
18,COc1cc(C(=O)Nc2oc(-c3ccccc3)c(-c3ccccc3)c2C#N)cc(OC)c1OC,53.6% (active)
19,c1ccc(CSc2nnc(-c3ccco3)c(-c3ccco3)n2)cc1,42.2%
20,CCc1c(C)[nH]c(=S)c(C#N)c1C,-2.67%
21,Cc1ccc(-n2nc(-c3ccco3)cc2C(=O)NCc2cccnc2)cc1,-3.12%
22,c1ccc(Cc2nn3c(Cn4cnc5ccccc54)nnc3s2)cc1,59.7% (active)
23,CCCc1nc2ccccc2c(=O)n1/N=C/c1ccc(O)c(O)c1,74.1% (active)
24,Cc1noc(C)c1CSc1nc2cc(S(=O)(=O)N3CCOCC3)ccc2o1,61% (active)
25,CCc1nnc(NC(=O)CSc2nnc(COc3ccc(C#N)cc3)n2-c2ccccc2)s1,19.2%

row,Structure (SMILES),inhibition
1,CCOc1ccc2[nH]c(=O)c(CN(CCCO)C(C)=O)cc2c1,15.8%
2,Cc1cccc(-n2c(N)c(C(=O)N3CCN(C)CC3)sc2=S)c1,67% (active)
3,CN(c1ccccc1)c1ccc(/C=c2\s/c(=C(/C#N)C(=O)C(C)(C)C)n(Cc3ccco3)c2=O)cc1,50.5% (active)
4,Clc1ccccc1CSc1nnc(-c2ccco2)c(-c2ccco2)n1,18.5%
5,COc1cccc(-c2nnc(NC(=O)c3ccc(S(=O)(=O)N(CC(C)C)CC(C)C)cc3)o2)c1,74.9% (active)
6,CCOC(=O)N1CCN(CC(=O)c2ccc3c(c2)CCN3)CC1,15.5%
7,CCC(C)(C)NC(=O)C(c1cccn1C)N(Cc1ccc(C)cc1)C(=O)Cn1nnc2ccccc21 (stereo not given),-5.01%
8,COC(=O)N(c1ccc(OC)cc1)P1(=S)OCCC(C)O1 (stereo not given),57.7% (active)
9,CC(C)C1N=C2c3ccccc3N=C(SCC(=O)c3ccc(O)c(O)c3)N2C1=O (stereo not given),64.7% (active)
10,Cc1csc(NC(=O)NC2(C(F)(F)F)Oc3ccccc3O2)n1,33.8%
11,Cc1ccnc(N2CCCC(C(=O)Nc3cc(F)ccc3C)C2)n1 (stereo not given),9.38%
12,CCN(CC)S(=O)(=O)c1ccc2nc(COC(=O)c3n[nH]c4ccccc34)[nH]c2c1,29.7%
13,COc1ccc(CCn2c(=N)c(C(=O)NCc3ccco3)cc3c(=O)n4cccc(C)c4nc32)cc1,1.96%
14,CC(C)CNC(=O)C1CCCN(S(=O)(=O)c2ccc(-n3cnnn3)cc2)C1 (stereo not given),40.6%
15,Cc1ccnc(-n2sc3ccccc3c2=O)n1,60% (active)
16,CCC(C)Sc1nc2c(c(=O)[nH]c(=O)n2C)n1CC(O)COc1cccc2ccccc12 (stereo not given),68.7% (active)
17,NC(=O)Cn1c(=O)oc2ccccc21,35.5%
18,COC(=O)Nc1nc2ccc(Sc3ccccc3)cc2[nH]1,33.9%
19,CCCCCn1c(SCCC(C)C)nc2c1c(=O)[nH]c(=O)n2C,17.3%
20,O=C(NCc1ccccn1)c1ccc2nc(-c3ccco3)c(-c3ccco3)nc2c1,2.46%
21,Cc1ccc2cccc(O)c2[n+]1[O-],43.9%
22,Cc1ccc(-n2c(N)c(C(=O)N3CCOCC3)sc2=S)c(C)c1,-4.07%
23,O=C(Nc1nc(-c2ccncc2)cs1)C1COc2ccccc2O1 (stereo not given),69.2% (active)
24,Fc1ccc(-c2ccc(-c3nn4c(-c5ccco5)nnc4s3)o2)cc1,48.4% (active)
25,COC(=O)C1=C(C)NC2=C(C(=O)c3ccccc32)C1c1ccc(-c2ccc(C(=O)O)cc2)o1 (stereo not given),5.29%
